Hit rate of the full screen: of about 5,500 compounds, about 2,000 (36%) were called active. Not shown: some 18% with an inconclusive outcome. Rule as the data show it: active = normalized growth mostly below about 0.91 (no sharp cut-off); inconclusive = no clear call, values can overlap the other calls; inactive = mostly above about 0.92. The list shows a part of the results.
Assay: chemical genetic growth profiling, strain panel (AID 1159580);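 also: tested at 20 µM; growth read once vehicle control cultures reached saturation at 30 °C; 1 = growth at the plate median or of vehicle wells; lower values mean less growth of the strain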
Settings: S. cerevisiae deletion strains, growth OD

Measured: normalized growth

Clc1ccc(CO/N=C(/Cn2ccnc2)c2ccc(Cl)cc2Cl)c(Cl)c1
active: locus YAL021C, strain ccr4, hits give low values 0.0719 | locus YAL026C, strain drs2, hits give low values 0.066 | locus YAL030W, strain snc1, hits give low values 0.062 | locus YBL061C, strain skt5, hits give low values 0.0675 | locus YBR009C, strain hhf1, hits give low values 0.0713 | locus YBR023C, strain chs3, hits give low values 0.0703 | locus YBR171W, strain sec66, hits give low values 0.084 | locus YBR231C, strain swc5, hits give low values 0.0712 | locus YBR279W, strain paf1, hits give low values 0.0663 | locus YCL011C, strain gbp2, hits give low values 0.0641 | locus YCL016C, strain dcc1, hits give low values 0.0718 | locus YCL069W, strain vba3, hits give low values 0.0674 | locus YCR088W, strain abp1, hits give low values 0.0653 | locus YDL005C, strain med2, hits give low values 0.0803 | locus YDL040C, strain nat1, hits give low values 0.0648 | locus YDR001C, strain nth1, hits give low values 0.0642 | locus YDR069C, strain doa4, hits give low values 0.07 | locus YDR137W, strain rgp1, hits give low values 0.106 | locus YDR159W, strain sac3, hits give low values 0.103 | locus YDR195W, strain ref2 0.146 | locus YDR297W, strain sur2, hits give low values 0.0626 | locus YDR334W, strain swr1, hits give low values 0.0671 | locus YDR335W, strain msn5, hits give low values 0.0633 | locus YDR392W, strain spt3, hits give low values 0.0807 | locus YEL003W, strain gim4, hits give low values 0.0579 | locus YEL037C, strain rad23, hits give low values 0.0606 | locus YEL061C, strain CIN8 (second series), hits give low values 0.0642 | locus YER015W, strain faa2, hits give low values 0.0705 | locus YER016W, strain bim1, hits give low values 0.0699 | locus YER111C, strain swi4, hits give low values 0.0753 | locus YER155C, strain BEM2 (second series), hits give low values 0.104 | locus YFR010W, strain ubp6, hits give low values 0.0725 | locus YGL167C, strain pmr1, hits give low values 0.0799 | locus YGL173C, strain kem1, hits give low values 0.0926 | locus YGL227W, strain vid30, hits give low values 0.067 | locus YGL240W, strain doc1, hits give low values 0.108 | locus YGL253W, strain hxk2, hits give low values 0.0581 | locus YHR013C, strain ard1, hits give low values 0.111 | locus YHR027C, strain rpn1, hits give low values 0.0678 | locus YHR030C, strain SLT2, hits give low values 0.11 | locus YHR079C, strain IRE1, hits give low values 0.138 | locus YHR142W, strain chs7, hits give low values 0.0783 | locus YJL092W, strain hpr5, hits give low values 0.0639 | locus YJL095W, strain BCK1 (second series), hits give low values 0.0624 | locus YJL095W, strain BCK1, hits give low values 0.119 | locus YJL115W, strain asf1, hits give low values 0.076 | locus YJL129C, strain trk1, hits give low values 0.0899 | locus YJL154C, strain vps35, hits give low values 0.0641 | locus YJL164C, strain tpk1, hits give low values 0.0663 | locus YJL166W, strain qcr8, hits give low values 0.0665 | locus YJL187C, strain SWE1, hits give low values 0.0662 | locus YJR066W, strain TOR1, hits give low values 0.016 | locus YKL160W, strain elf1, hits give low values 0.0739 | locus YKR026C, strain gcn3, hits give low values 0.0685 | locus YKR091W, strain srl3, hits give low values 0.0651 | locus YLL001W, strain dnm1, hits give low values 0.0676 | locus YLL026W, hits give low values 0.0627 | locus YLL041C, strain sdh2, hits give low values 0.0619 | locus YLR027C, strain aat2, hits give low values 0.0637 | locus YLR113W, strain HOG1, hits give low values 0.138 | locus YLR221C, strain rsa3, hits give low values 0.0614 | locus YLR258W, strain gsy2, hits give low values 0.0647 | locus YLR262C, strain YPT6 (second series), hits give low values 0.0952 | locus YLR320W, strain mms22, hits give low values 0.0852 | locus YLR342W, strain FKS1, hits give low values 0.0731 | locus YLR357W, strain rsc2, hits give low values 0.13 | locus YLR370C, strain arc18, hits give low values 0.0687 | locus YLR384C, strain iki3, hits give low values 0.0679 | locus YML120C, strain ndi1, hits give low values 0.0632 | locus YMR058W, strain fet3, hits give low values 0.0659 | locus YMR125W, strain sto1, hits give low values 0.0799 | locus YMR129W, hits give low values 0.0624 | locus YMR205C, strain PFK2, hits give low values 0.104 | locus YMR231W, strain pep5, hits give low values 0.205 | locus YNL071W, strain lat1, hits give low values 0.0653 | locus YNL183C, strain NPR1, hits give low values 0.0338 | locus YNL209W, strain ssb2, hits give low values 0.0716 | locus YNL248C, strain rpa49, hits give low values 0.0816 | locus YNL322C, strain KRE1 (second series), hits give low values 0.0683 | locus YNR049C, strain mso1, hits give low values 0.0594 | locus YOR001W, strain rrp6, hits give low values 0.0749 | locus YOR070C, strain gyp1, hits give low values 0.0664 | locus YOR080W, strain dia2, hits give low values 0.0735 | locus YOR083W, strain WHI5, hits give low values 0.0763 | locus YOR106W, strain vam3, hits give low values 0.0782 | locus YOR231W, strain MKK1, hits give low values 0.116 | locus YOR265W, strain rbl2, hits give low values 0.0668 | locus YOR270C, strain vph1, hits give low values 0.112 | locus YOR290C, strain snf2, hits give low values 0.0669 | locus YPL051W, strain arl3, hits give low values 0.0756 | locus YPL078C, strain atp4, hits give low values 0.08 | locus YPL106C, strain sse1, hits give low values 0.105 | locus YPL240C, strain hsp82, hits give low values 0.0633 | locus YPL256C, strain CLN2, hits give low values 0.139
